This is a sample that favours compounds with a hit; in the whole collection about 21% have one here.
RORg inh = qHTS for inhibitors of ROR gamma transcriptional activity; Nuclear receptor ROR-gamma (Mus musculus), P51450; Drosophila S2 Gal4-RORgamma UAS-luciferase reporter, 20 h; Potency, µM (titrated, usually from 53.6 µM), inactives show at the top dose activity change, negative = inhibition, actives largely listed as inhibitors; 310,000 tested, 5.4% active; further: potency means the concentration at half of the fitted maximal effect; nearly all actives have a fitted effect of over 60% in size
Target sequence (P51450 whole entry, looked up, the tested form may be a part): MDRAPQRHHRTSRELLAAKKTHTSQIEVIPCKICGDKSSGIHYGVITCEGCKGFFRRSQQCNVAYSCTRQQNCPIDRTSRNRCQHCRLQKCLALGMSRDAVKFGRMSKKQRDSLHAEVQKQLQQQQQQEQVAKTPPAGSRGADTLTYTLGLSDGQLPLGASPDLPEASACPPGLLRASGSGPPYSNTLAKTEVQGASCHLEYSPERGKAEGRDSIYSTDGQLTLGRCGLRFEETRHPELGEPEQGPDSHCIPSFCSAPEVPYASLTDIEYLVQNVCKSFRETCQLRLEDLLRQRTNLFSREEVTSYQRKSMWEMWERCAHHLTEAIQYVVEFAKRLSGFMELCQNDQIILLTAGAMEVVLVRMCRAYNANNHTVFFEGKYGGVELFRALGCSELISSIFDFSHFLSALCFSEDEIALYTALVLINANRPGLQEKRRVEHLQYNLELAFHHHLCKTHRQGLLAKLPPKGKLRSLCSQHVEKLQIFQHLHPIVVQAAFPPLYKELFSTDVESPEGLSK
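Drosophila S2 cells stably expressing Gal4-DBD/mouse RORγ fusion under metallothionein promoter plus UAS-luciferase; compound 1 h, then 700 uM CuSO4 induction for 20 h at ambient temperature; inhibition read as reduced luminescence.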
IL1B secr inh = qHTS for Inhibitors of Inflammasome Signaling: IL-1-beta AlphaLISA Primary Screen; THP-1 LPS/ATP IL-1B secretion, AlphaLISA, 16 h; hits give low values; activity change, % at 57.5 µM; 360,000 tested, 4.7% active; AID 743279, 2014; in the data active means activity change below about -50%; inconclusive means mostly about -30% to -49%
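THP-1 cells pretreated 1 hr with compounds (up to 57.5 uM final), then stimulated with LPS (250 ng/mL final) plus ATP (1.25 mM final); secreted IL-1B measured by AlphaLISA after 16 hr, decreased signal indicating inhibition.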
ELG1 DNA repair = qHTS screen for small molecules that inhibit ELG1-dependent DNA repair in human embryonic kidney (HEK293T) cells expressing luciferase-tagged ELG1 | HEK293T ELG1-luciferase reporter, luminescence, 16 h; DNA damage induced by 5-fluorouridine | Potency, µM (top dose mostly 46.1 µM), for the others: top-dose activity change, negative = inhibition, usual class: inhibitors | 330,000 tested, 2.3% active | AID 504467, 2011; further: potency means the concentration at half of the fitted maximal effect; nearly all actives have a fitted effect of over 55% in size
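Overnight (16 hr) co-exposure of 2,000 cells/well to 5-fluorouridine and compound at 37 °C preceded detection. Luciferase was quantified via ONE-Glo luminescence; loss of signal denotes inhibition.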
DT40 TDP1 no CPT = qHTS for Inhibitors of human tyrosyl-DNA phosphodiesterase 1 (TDP1): qHTS in cells in absence of CPT. DT40 Tdp1-/- hTDP1 cells, no CPT, ATP luminescence, 48 h. Potency, µM (titrated, usually from 46.2 µM), without a hit: at the top dose activity change, negative = growth inhibition, usual class: inhibitors. 420,000 tested, 15% active; further: potency means the concentration at half of the fitted maximal effect; nearly all actives have a fitted effect of over 55% in size
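Camptothecin absent (DMSO only). Human TDP1-complemented DT40 knockout cells, 400 cells/well, 37 °C for minimum 48 hr; ATP measured via CellTiter-Glo, 30 min dark incubation, luminescence.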
DT40 TDP1 CPT = qHTS for Inhibitors of human tyrosyl-DNA phosphodiesterase 1 (TDP1): qHTS in cells in presence of CPT | chicken DT40 Tdp1-/-;hTDP1 cells + 20 nM CPT, ATP luminescence, 48 h | Potency, µM (series often up to 46.2 µM), for the others: at the highest dose activity change, negative = growth inhibition, most hits filed as inhibitors | 420,000 tested, 12% active; further: potency means the concentration at half of the fitted maximal effect; nearly all actives have a fitted effect of over 55% in size
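Cell growth measured by CellTiter-Glo luminescence after a minimum 48 h, 37 C compound exposure with 20 nM CPT in Tdp1-knockout DT40 cells stably expressing hTDP1, seeded 400/well; qHTS titration format.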
Gal4-VP16 FLuc = VP16 counterscreen qHTS for inhibitors of ROR gamma transcriptional activity; Drosophila S2 Gal4-VP16 UAS-luciferase, luminescence, 20 h; Potency, µM (top dose mostly 53.6 µM), for the others: top-dose activity, negative = inhibition, most hits filed as inhibitors; 310,000 tested, 3.5% active; AID 2546, 2010;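 further: Gal4-VP16 expression switched on by copper sulfate through the metallothionein promoter; potency means the concentration at half of the fitted maximal effect; nearly all actives have a fitted effect of over 50% in size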
* = called active by the depositor; ? = inconclusive; / = not tested or not shown; [ ] = another dose, or the depositor's remark. Unless noted, the call rests on the fitted dose curve; in most records, active means well fitted curve in the direction sought with a large enough effect; inconclusive means small, poorly fitted or top-dose-only effect, or another doubt; inactive means no such curve, though single readings can be large; an effect the other way counts as inactive or inconclusive. On the % scale 0 is the no-effect control and ±100 the full control effect.

SMILES	RORg inh	IL1B secr inh	ELG1 DNA repair	DT40 TDP1 no CPT	DT40 TDP1 CPT	Gal4-VP16 FLuc
Cc1ccc2c(c1)C(=C(C#N)C#N)C(=O)N2CCN1CCOCC1	15%	13	26%	?	16µM*	4%
CCOC(=O)c1cnc2ccc(Cl)cc2c1Nc1ccc(N2CCOCC2)cc1	/	/	/	15µM*	15µM*	/
O=S(=O)(c1ccccc1)N1CCC2(CCN(Cc3nccs3)CC2)CC1	-8%	/	/	-11%	8%	-3%
Cc1sc2ncnc(N3CCC(C(=O)NCC(=O)Nc4ccc(F)c(F)c4)CC3)c2c1C	2%	-79*	?	?	?	-16%
CCC(C)(C)NC(=O)/C=C/c1cccs1	37%	-9	?	2%	-27%	?
COC(=O)C1(C(=O)OC)C/C=C\CN(S(=O)(=O)c2ccccc2[N+](=O)[O-])CC1	/	30	/	-28%	-2%	/
CC(C)c1ccc(N(CC(=O)O)S(=O)(=O)c2ccc3[nH]c(=O)c(=O)[nH]c3c2)cc1	/	/	/	-12%	-2%	/
CCOc1ccc(NC(=O)CSc2nnc3scc(-c4ccccc4)n23)cc1	/	/	/	?	-23%	/
Cc1ccc(C(C)(C)C)c(OCC(=O)NCCc2nc3ccccc3[nH]2)c1	/	/	/	7.3µM*	13µM*	/
Brc1cc(Br)c2ncnc(N3CCCCC3)c2c1	-19%[10 µM]	-18	?	13µM*	21µM*	-10%
COCCn1c(=S)[nH]c2cc(C(=O)NC3CCCCC3C)ccc2c1=O (stereo not drawn)	/	7	/	?	?	/
Cc1cccc(C)c1NC(=O)C1CCCN(S(=O)(=O)c2c(C)noc2/C=C/N(C)C)C1 (stereo not drawn)	/	/	/	?	16µM*	/
COc1cc2ncc(C(=O)c3ccc(C)cc3)c(N3CCCCC3)c2cc1OC	/	/	/	12µM*	12µM*	/
Cc1ccc(-c2csc(Cc3nc(-c4cc5ccccc5oc4=O)cs3)n2)cc1	38%	-27	4%	23µM*	18µM*	-27%
COc1cccc(C(=O)N2CCC(n3nccc3NC(=O)CCOc3ccccc3)CC2)c1	-6%	5	19%	?	-28%	-11%
CN1C(=O)/C(=N\OC(=O)c2ccccc2Cl)c2ccccc21	2%	-23	-20%	23µM*	23µM*	-1%
N#CCN1CCN(CCC(=O)Nc2ccc(OCc3ccccc3)cc2)CC1	-6%	-3	?	23µM*	-17%	19%
N#Cc1ccc(COc2cccc3cccnc23)cc1	10µM*	-14	13%	?	1%	-2%
CCCNC(=O)C1(C)CCCN(CCC(=O)c2ccccc2)C1 (stereo not drawn)	/	?	/	7.3µM*	5.8µM*	/

High-throughput results from PubChem.
